Results on 38 compounds are retold here after PMC6212833.

Screen size: about 2,000 compounds; about 15 (0.8%) showed an effect of 50% or more. What follows is part of a selection rich in strong results, with near analogues and random picks from the rest.

The assay deals with Balamuthia mandrillaris (ATCC PRA-291) trophozoites, axenic culture. As to the kind of experiment: primary screen, percent inhibition; higher = more effect of the substance.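 Note: 0% = vehicle wells and 100% = lysate wells.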 The note with it: 20 µM. As for the experimental part: Screening of a clinically approved library of compounds, compiled by the Small Molecule Discovery Center (SMDC) at the UCSF, was completed at 20 µM in 0.2% DMSO. All 2,177 drugs in the library were stored as 10 mM stocks dissolved in 100% DMSO (Sigma-Aldrich) at −20°C. B. mandrillaris amoebae were resuspended in axenic medium and distributed into opaque 384-well plates (Corning) at a density of 3,000 amoebae per well using a BioMek NX liquid handler. Negative-control wells were treated with vehicle only (0.2% DMSO in axenic medium), and positive-control wells simulating total destruction of amoebae were seeded with amoeba lysate generated by 3 consecutive freeze-thaw cycles. Following 72 h of incubation, 30 µl of CellTiter Glo reagent (CTG; Promega) was added to each well. The luminescence was measured with a Promega GloMax-Multi+ plate reader at 2, 4, and 8 h after CTG addition. […] The B-score, representing a plate-based statistical approach for correcting row, column, and edge effects, was also calculated for each compound in the library (75).
By % Inhibition is commonly meant the change of the read-out against control, counted positive when it falls. With `C[N+]1(C)[C@@H]2C[C@@H](OC(=O)C(O)(c3cccs3)c3cccs3)C[C@H]1[C@@H]1O[C@@H]12`, the “% Inhibition” value is reported as 11.2%. For `C/C=C(/C)C(=O)O[C@@H]1[C@H](OC(C)=O)[C@@]2(CO)C(CC1(C)C)C1=CCC3[C@@]4(C)CC[C@H](O[C@@H]5O[C@H](C(=O)O)[C@@H](O[C@@H]6O[C@H](CO)[C@@H](O)[C@H](O)[C@H]6O)[C@H](O)[C@H]5O[C@@H]5O[C@H](CO)[C@@H](O)[C@H](O)[C@H]5O)[C@](C)(CO)C4CC[C@@]3(C)[C@]1(C)C[C@H]2O` (some centres unmarked) the value was 3.82%. On to `CN1C2CCC1CC(OC(=O)[C@H](CO)c1ccccc1)C2` (some centres unmarked), for which the “% Inhibition” value came out at 23%. To `CC(C)c1nc(N(C)S(C)(=O)=O)nc(-c2ccc(F)cc2)c1/C=C/[C@@H](O)C[C@@H](O)CC(=O)O` belongs 35.4%; to `COc1ccc(-n2nc(CCC(=O)N(C)O)cc2-c2ccc(Cl)cc2)cc1`, 16%. `C[C@@H](O)[C@H]1C(=O)N2C(C(=O)O)=C(S[C@@H]3CN[C@H](C(=O)Nc4cccc(C(=O)O)c4)C3)[C@H](C)[C@H]12`: the “% Inhibition” value is 10.5%.

Take `Cc1cccc(C)c1NC(=O)C1CCCCN1C` (centres unmarked): the “% Inhibition” value is given as 13.3%. Regarding `CC1OC1P(=O)(O)O` (centres unmarked) [131204-L2], the “% Inhibition” value is given as 12.9%. To `CC(=O)OCC(=O)[C@@]1(O)CCC2C3CCC4=CC(=O)CC[C@]4(C)C3[C@@H](O)C[C@@]21C` (some centres unmarked) belongs 33.3%; to `CC[C@H]1OC(=O)[C@H](C)[C@@H](O[C@H]2C[C@@](C)(OC)[C@@H](O)[C@H](C)O2)[C@H](C)[C@@H](O[C@@H]2O[C@H](C)C[C@H](N(C)C)[C@H]2O)[C@](C)(OC)C[C@@H](C)C(=O)[C@H](C)[C@@H](O)[C@]1(C)O`, 8.87%; to `COc1ccc2cc3[n+](cc2c1OC)CCc1cc2c(cc1-3)OCO2`, 29.8%.

For `Nc1ccc(S(=O)(=O)O)cc1`, the “% Inhibition” value was 31.3%. To `C=CCCCCCCCCC(=O)O` [735790-L3] belongs 30.5%; to `CCNC(=O)CCC/C=C\C[C@@H]1[C@@H](/C=C/[C@@H](O)CCc2ccccc2)[C@H](O)C[C@@H]1O`, 22.9%; to `C=Cc1c(C)c2cc3[nH]c(cc4nc(cc5nc(cc1[nH]2)C(C)=C5CCC(=O)O)C(CCC(=O)O)=C4C)c(C)c3C=C`, 5.79%. To `CC(=O)Nc1c(I)c(C(=O)N[C@H]2C(O)O[C@H](CO)[C@@H](O)[C@@H]2O)c(I)c(N(C)C(C)=O)c1I` (some centres unmarked) belongs 8.04%; to `O=C(Nc1cccc2c(=O)cc(-c3nn[nH]n3)oc12)c1ccc(OCCCCc2ccccc2)cc1`, -2.25%; to `CCC(COC(=O)c1cc(OC)c(OC)c(OC)c1)(c1ccccc1)N(C)C` (centres unmarked), 17.5%.

`N=C(NCCCCCCNC(=N)NC(=N)Nc1ccc(Cl)cc1)NC(=N)Nc1ccc(Cl)cc1`: the “% Inhibition” value was 63.6%.

As for `Cc1oncc1C(=O)Nc1ccc(C(F)(F)F)cc1`, the “% Inhibition” value was determined as 15%.

As to `C[N+](C)(C)CCCCCC[N+](C)(C)C`, the “% Inhibition” value worked out at 26%. To `CC(=O)OCC(COC(C)=O)OC(C)=O` belongs -1.82%; to `O=C(O)C1=C(CSc2nnnn2CS(=O)(=O)O)CS[C@@H]2C(NC(=O)[C@H](O)c3ccccc3)C(=O)N12` (some centres unmarked), 15.1%. For `CN1[C@@H]2C[C@@H](OC(=O)[C@H](CO)c3ccccc3)C[C@H]1[C@@H]1O[C@@H]12` the value was 20.7%; for `CN/C(=C/[N+](=O)[O-])NCCSCc1ccc(CN(C)C)o1`, 7.74%. To `COc1cc2ncnc(Nc3ccc(F)c(Cl)c3)c2cc1OCCCN1CCOCC1` [756745-L3] belongs -9.92%; to `CCCCc1oc2ccccc2c1C(=O)c1cc(I)c(OCCN(CC)CC)c(I)c1`, 14.9%; to `CCCCN(CCCC)CC(O)c1cc(Cl)cc2c1-c1ccc(Cl)cc1/C2=C/c1ccc(Cl)cc1` (centres unmarked), 5.93%.

Turning to `NC(=O)C1(N2CCCCC2)CCN(CCCC(=O)c2ccc(F)cc2)CC1`, the “% Inhibition” value came to 18.8%. To `CCC(=O)NCC[C@@H]1CCc2ccc3c(c21)CCO3` belongs 16.9%; to `Cc1ccc(S(=O)(=O)NC(=O)NN2CCCCCC2)cc1`, 32%. To `C[C@]12CCC3c4ccc(O)cc4CCC3C1C[C@@H](O)[C@@H]2O` (some centres unmarked) belongs -15%; to `c1ccc(-c2ccc(C(c3ccccc3)n3ccnc3)cc2)cc1` (centres unmarked), 2.05%.

Consider `CCOC(=O)c1ncn2c1CN(C)C(=O)c1cc(F)ccc1-2`, for which the “% Inhibition” value was 7.85%. For `CC(=O)[C@H]1CC[C@H]2[C@@H]3CC=C4C[C@@H](OC(=O)CCC(=O)O)CC[C@]4(C)[C@H]3CC[C@]12C`, the “% Inhibition” value turned out to be -6.88%. For the compound `CC(=O)N[C@@H](CS)C(=O)O` [129971-L5], the “% Inhibition” value was found to be 0.0866%. For `CC[C@@]1(O)C(=O)OCc2c1cc1n(c2=O)Cc2cc3c([N+](=O)[O-])cccc3nc2-1` the value was -33%; for `Clc1ccc(C(Cn2ccnc2)OCc2ccsc2Cl)c(Cl)c1` (centres unmarked) [735884-L3], 5.23%.
